In PubChem BioAssay (Tox21):
Results filed as inconclusive are left out. Unmarked numbers belong to inactive results. Calls follow the shape of the dose curve; as a rule, active = well fitted activation curve with a large enough effect in the repeat runs; inconclusive = weak or mixed curves; inactive = flat fitted curve, though single readings scatter.

Assay: A CellTox Green Cytotoxicity Assay to monitor cytotoxicity in HepG2 cells - 8 hour (AID 1224890); also: nearly all actives have a fitted effect of over 45% in size
Details: CellTox Green fluorescence; series mostly up to 76.8 µM; cytotoxicity increase: at the top concentration
Description: National Center for Advancing Translational Sciences [NCATS]
NIH Chemical Genomics Center [NCGC]
U.S. Environmental Protection Agency [EPA]
National Institutes of Environmental Health Sciences [NIEHS]
National Toxicology Program [NTP]
Cell-based models are critical for drug discovery. Determining the natural cytotoxic effects resulting from test compounds is an essential research activity. A CellTox Green Cytotoxicity Assay to monitor cytotoxicity in real time of continues cell culture during 40 hours of the compound treatment was used to screen Tox21 10K library compounds in HepG2 cells. CellTox Green Cytotoxicity Assay is a nonlytic, homogeneous, biofluorescent method to measure cytotoxicity in cell culture after experimental manipulation. The assay system uses a proprietary asymmetric cyanine dye that is excluded from viable cells but preferentially stains the dead cell's DNA. […] Viable cells produce no appreciable increases in fluorescence. Therefore, the fluorescence signal produced by the binding interaction with dead cell DNA is proportional to cytotoxicity.
The mixture of HepG2 cell suspension and reagents were dispensed at 600cells/6 ul/well in 1536-well tissue culture treated black solid bottom plates using a Multidrop dispenser. After the assay plates were incubated at a 37 C/5% CO2 incubator for 5 hours, 23 nL of compounds dissolved in DMSO, positive and negative controls was transferred to the assay plate by a pintool work station. The plates were incubated at 37 C for 40 hours. The fluorescence intensity were measured at 0h, 8h, 16h, 24h, 32h and 40h time points using ViewLux plate reader during compound treatment.
% is scaled to controls: 0 for no effect and ±100 for the full control effect.

Row | SMILES | cytotoxicity increase
1 | CCC(C)(C)c1cc(-n2nc3ccccc3n2)c(O)c(C(C)(C)CC)c1 | -8.13%
2 | Nc1c(Br)cc([N+](=O)[O-])cc1[N+](=O)[O-] | -8.03%
3 | C[C@H]1CCC[C@H](O)CCCCCc2cc(O)cc(O)c2C(=O)O1 | 0.495%
4 | CNC(=O)Oc1c(C(C)(C)C)cc(C)cc1C(C)(C)C | -1.24%
5 | COc1ccc(C(=O)N2CCCC2=O)cc1 | -0.58% [at 35.3 µM]
6 | CC(CCc1ccccc1)NC(C)C(O)c1ccc(O)cc1 (stereo not given) | -8.06% [at 35.3 µM]
7 | ClCC(Cl)(Cl)Cl | -10.6%
8 | CCCCN(CCCCO)N=O | -1.6%
9 | Cc1ncc(CNC(=O)N(CCCl)N=O)c(N)n1 | 3.29% [at 35.3 µM]
10 | CNC(=O)Oc1cccc(C(C)C)c1 | -12.8%
11 | C[N+](C)=CCl | -2.63%
12 | C=CC1CC=CCC1 (stereo not given) | 5.57%
13 | CCCSP(=S)(OCC)Oc1ccc(Cl)cc1Cl (stereo not given) | -12.3%
14 | OC(Cn1cncn1)(c1ccc(F)cc1)c1ccccc1F (stereo not given) | -7.67%
15 | O=[N+]([O-])c1cccc2cccnc12 | 3.37%
16 | O=C(O)c1ccc2[nH]cc(CCCCN3CC=C(c4ccccc4)CC3)c2c1 | -19.5% [at 35.3 µM]
17 | O=C(Cc1ccccc1)OCc1ccccc1 | 0.26%
18 | CCCCCCBr | -11.1%
19 | CCCCOC(=O)[C@@H](C)Oc1ccc(Oc2ccc(C#N)cc2F)cc1 | -13.1%
20 | CCCCCCI | -16%

Row | SMILES | cytotoxicity increase
21 | CNC(=O)O/N=C(\C)SC | -10.2%
22 | CC(=O)CCc1ccc2c(c1)OCO2 | -9.54%
23 | COc1cc(C[C@@H](C)N)c(OC)cc1C | -5.18%
24 | Cc1cc(C)nc(Nc2ccccc2)n1 | 0.929%
25 | Nc1n[nH]c(N)n1 | 3.76%
26 | CCOP(=O)(N=C1SCCS1)OCC | 5.54%
27 | [As]#[In] | -10.1%
28 | c1coc(-c2nc3ccccc3[nH]2)c1 | 1.37%
29 | O=C1OC(=O)C2C1C1(Cl)C(Cl)=C(Cl)C2(Cl)C1(Cl)Cl (stereo not given) | -15.7%
30 | CC(Oc1ccc(Oc2ncc(C(F)(F)F)cc2Cl)cc1)C(=O)O (stereo not given) | 1.22%
31 | COC(=O)C1=CCCN(C)C1 | -7.97% [at 35.3 µM]
32 | CC1COC2(c3ccccc3Cl)c3cc(Cl)ccc3NC(=O)CN12 (stereo not given) | 21% [at 35.3 µM]
33 | CCCCOC(=O)c1ccccc1N | 1.65%
34 | O=C(CCN1CC1)OCC(CO)(COC(=O)CCN1CC1)COC(=O)CCN1CC1 | -13.2%
35 | BrCCCCCCBr | 0.818%
36 | CC(CC(C#N)(c1ccccc1)c1ccccc1)N(C)C (stereo not given) | 7.29%
37 | CCCCc1c(C)nc(NCC)[nH]c1=O | 4.57%
38 | C[N+](=O)[O-] | 5.66%
39 | CC(=O)CC(c1ccc(Cl)cc1)c1c(O)c2ccccc2oc1=O (stereo not given) | 0.493%
40 | CCOC(=O)C1(c2ccccc2)CCN(CCc2ccc(N)cc2)CC1 | -5.07% [at 35.3 µM]
